Holding throughout (format): functional
For experiment [1], the system named is Plasmodium falciparum. Description: GSK_TCMDC: Inhibition of Plasmodium falciparum 3D7 in whole red blood cells, using parasite LDH activity as an index of growth. Test compounds present at 2uM.
The subject of experiment [2] is Plasmodium falciparum. Description: GSK_TCMDC: Inhibition of Plasmodium falciparum Dd2 in whole red blood cells, using parasite LDH activity as an index of growth. Test compounds present at 2uM.
For a further experiment, the system named is HepG2. Description: GSK_TCMDC: Percent inhibition of human HepG2 cell line. Test compounds present at 10uM.

SMILES strings stand for the structures.

In the case of `Cc1nc(-c2cccc(C(=O)Nc3cnc4ccccc4c3)c2)no1.O=C(O)C(F)(F)F`, the Inhibition (usually the relative decrease from the control value, in per cent) is given as 85% in the experiment on Plasmodium falciparum [1], 12% in the experiment on Plasmodium falciparum [2] and 15% in the experiment on HepG2.

On to `COc1ccc(-c2ccc(NC(=O)c3cccc(Cl)c3)cc2)cc1CN(C)CCN(C)C.O=C(O)C(F)(F)F`, for which the values for the Inhibition in the experiment with Plasmodium falciparum [1], with Plasmodium falciparum [2] and in the experiment on HepG2 were 100%, 35% and 22%, respectively.

Turning to `COc1ccc(-c2cnc3ccc(N4CCCC4)nn23)cc1OC.O=CO`, the Inhibition was determined as 98% in the experiment with Plasmodium falciparum [1], 98% with Plasmodium falciparum [2] and 40% with HepG2.

Take `CCCCOC(=O)C1=C(C)NC2=C(C(=O)CCC2)C1c1ccc(OC)c(Br)c1` (stereo not drawn): the Inhibition with Plasmodium falciparum [1] is on record as 93%; in the experiment on Plasmodium falciparum [2], 87%; with HepG2, 5%.

Take `O=C(Nc1cccc(C(F)(F)F)c1)Nc1ccc(Cl)c(Cl)c1`: the figures for the Inhibition in the experiment on Plasmodium falciparum [1], in the experiment with Plasmodium falciparum [2] and with HepG2 were 100%, 100% and 5%, respectively.

Consider `NC1CCN(Cc2ccc(-c3ccc(-c4nc5ccccc5[nH]4)s3)cc2)C1.O=C(O)C(F)(F)F` (stereo not drawn), for which the values for the Inhibition with Plasmodium falciparum [1], in the experiment on Plasmodium falciparum [2] and with HepG2 were 100%, 99% and 32%, respectively.

`NS(=O)(=O)c1cccc(Br)c1`: the figures for the Inhibition in the experiment on Plasmodium falciparum [1], in the experiment on Plasmodium falciparum [2] and with HepG2 were 98%, 0% and 0%, respectively.

With `O=C(Nc1ccc(Cl)cc1)Nc1ccc(-c2cccc(-c3nc4ccccc4[nH]3)c2)cc1`, the Inhibition with Plasmodium falciparum [1] is 100%; in the experiment on Plasmodium falciparum [2], 78%; in the experiment with HepG2 it was 69%.

As for `C[C@H]1CN(Cc2cccc(-c3cc(CNC(=O)c4cccc(CC5CCN(C)CC5)c4)ccc3F)c2)CCN1C`, the Inhibition with Plasmodium falciparum [1] is listed as 100%; with Plasmodium falciparum [2], 99%; in the experiment with HepG2, 42%.

On to `Cc1nc2nc(N)nc(N)c2c(C)c1Cc1c(Cl)cccc1Cl.Cl`, for which the Inhibition was 94% in the experiment with Plasmodium falciparum [1], 5% in the experiment with Plasmodium falciparum [2] and 7% with HepG2.

For the compound `CCC(=O)NC(c1ccco1)c1cc(Cl)c2cccnc2c1O` (stereo not drawn), the Inhibition with Plasmodium falciparum [1] was determined as 89%; with Plasmodium falciparum [2], 74%; with HepG2 it was 58%.

Turning to `O=S(=O)(Nc1cccc(CCN2CCC(N3CCCCC3)CC2)c1)c1cccc(C(F)(F)F)c1`, the Inhibition was determined as 100% in the experiment with Plasmodium falciparum [1], 13% with Plasmodium falciparum [2] and 25% in the experiment with HepG2.

As to `CCCCCCCCCN1CC[C@@H](CCCc2ccnc3ccc(O)cc23)[C@@H](CC)C1.O=C(O)C(=O)O`, the Inhibition in the experiment with Plasmodium falciparum [1] turned out to be 83%; in the experiment on Plasmodium falciparum [2] it was 59%; in the experiment with HepG2, 58%.

With `O=C(Nc1ccc(Oc2ccccc2)cc1)N[C@@H](Cc1ccc(O)cc1)C(=O)NC1CCN(Cc2ccc(O)c([N+](=O)[O-])c2)C1` (stereo partly drawn), the Inhibition stood at 100% with Plasmodium falciparum [1], 0% in the experiment on Plasmodium falciparum [2] and 0% in the experiment on HepG2.

As to `CC1(C)N=C(N)N=C(N)N1c1cccc(Cl)c1.Cl`, the results for the Inhibition in the experiment with Plasmodium falciparum [1], with Plasmodium falciparum [2] and with HepG2 were 96%, 96% and 69%, respectively.

As to `CCn1ccc2c3c(N)nc(N)nc3ccc21`, the values for the Inhibition with Plasmodium falciparum [1], in the experiment on Plasmodium falciparum [2] and with HepG2 were 99%, 2% and 61%, respectively.

As for `CCCC(C)NC(=O)[C@H](CC1CCCCC1)NC(=O)c1ccc(O)c(-c2cccc(C(F)(F)F)c2)c1` (stereo partly drawn), the Inhibition in the experiment with Plasmodium falciparum [1] amounted to 100%; in the experiment on Plasmodium falciparum [2] it was 98%; with HepG2 it was 0%.

Consider `CCCCN(CCCC)C(=N)c1cccc2c1CCCC2.Cl`, for which the Inhibition in the experiment on Plasmodium falciparum [1] is 95%; with Plasmodium falciparum [2], 9%; with HepG2, 11%.

For `CC(=O)Nc1nc(C(=O)Nc2cccc(-c3ccc4c(cnn4CC4CC4)c3)c2)cs1`, the values for the Inhibition in the experiment with Plasmodium falciparum [1], in the experiment on Plasmodium falciparum [2] and with HepG2 were 95%, 67% and 16%, respectively.

On to `Cl.O=C(/C=C/c1ccc(Cl)c(Cl)c1)N1CCC(CCN2CCC(c3c[nH]c4cnccc34)CC2)CC1`, for which the Inhibition with Plasmodium falciparum [1] is 100%; in the experiment with Plasmodium falciparum [2] it was 100%; in the experiment with HepG2, 93%.

In the case of `CN1CC[C@@H](Oc2cc(Nc3nc(-c4ccc(C#N)cc4)cs3)ccc2Cl)C1.Cl`, the results for the Inhibition in the experiment with Plasmodium falciparum [1], with Plasmodium falciparum [2] and in the experiment on HepG2 were 99%, 24% and 12%, respectively.

With `COc1ccc2nccc([C@@H](O)CN3CCC(NCc4cc5ccc(C#N)cc5[nH]4)CC3)c2c1.O=C(O)C(=O)O`, the Inhibition in the experiment on Plasmodium falciparum [1] was 100%; with Plasmodium falciparum [2], 39%; with HepG2, 31%.

For the compound `COc1ccc2cc(C(C)NC3CCN(c4cccc(NC(=O)c5ccncc5)c4)CC3)ccc2c1` (stereo not drawn), the Inhibition is listed as 91% in the experiment on Plasmodium falciparum [1], 6% in the experiment with Plasmodium falciparum [2] and 13% with HepG2.

As to `CCn1cc(C=C2Oc3c(ccc(O)c3CN3CCCCC3)C2=O)c2ccccc21`, the values for the Inhibition in the experiment with Plasmodium falciparum [1], in the experiment on Plasmodium falciparum [2] and in the experiment with HepG2 were 100%, 99% and 0%, respectively.

Consider `CNCc1ccc2nc(-c3coc(Cc4cc(Cl)ccc4OCC(C)C)n3)[nH]c2c1.Cl`, for which the Inhibition amounted to 100% in the experiment on Plasmodium falciparum [1], 95% in the experiment on Plasmodium falciparum [2] and 34% with HepG2.

For `CCN1CCN(CCCNc2c3ccc(Cl)cc3nc3ccc(OC)cc23)CC1.Cl`, the Inhibition in the experiment on Plasmodium falciparum [1] came out at 97%; in the experiment with Plasmodium falciparum [2] it was 100%; with HepG2, 34%.

In the case of `Nc1ncc(-c2ccc3ncccc3c2)c(N)n1.O=C(O)C(F)(F)F`, the figures for the Inhibition in the experiment on Plasmodium falciparum [1], with Plasmodium falciparum [2] and in the experiment on HepG2 were 97%, 0% and 55%, respectively.

As for `COc1ccc2nccc([C@@H](O)CN3CCC(NC(=O)C(c4ccsc4)N4CCN(c5ccccc5OC)CC4)CC3)c2c1` (stereo partly drawn), the Inhibition in the experiment on Plasmodium falciparum [1] is recorded as 95%; with Plasmodium falciparum [2], 50%; in the experiment on HepG2, 11%.

Regarding `O=C(Nc1ccc(-c2nc3ccccc3[nH]2)cc1)c1cncc(Br)c1`, the Inhibition in the experiment with Plasmodium falciparum [1] stood at 95%; in the experiment on Plasmodium falciparum [2], 49%; with HepG2 it was 35%.

Consider `O=C1OC2(CN1CC1CCN(Cc3ccc(O)c(Cl)c3)CC1)c1ccccc1-c1ccccc12`, for which the values for the Inhibition with Plasmodium falciparum [1], with Plasmodium falciparum [2] and in the experiment on HepG2 were 97%, 96% and 32%, respectively.

For the compound `CC1CCCCC1N(C)C1CCN(CCCNC(=O)C=Cc2cccc(C(F)(F)F)c2)CC1` (stereo not drawn), the Inhibition with Plasmodium falciparum [1] was 100%; with Plasmodium falciparum [2] it was 17%; in the experiment with HepG2 it was 47%.

The record behind these values is ChEMBL document CHEMBL1157539, “Thousands of chemical starting points for antimalarial lead identification” (Nature, 2010).
